{
  "source": "PubChem BioAssay AID588520",
  "about": "(NMMLSC, 2011)",
  "note": "Screen size: about 1,700 compounds; about 65 (4%) were called active. No stated cut-off is given here; in the data, active means Nile Red retention ratio vs DMSO above about 190%; inactive means the rest. The list is a sample of the results.",
  "data": [
    {"tested_on": "Candida albicans drug resistance protein 2 (Cdr2) efflux pump, expressed in S. cerevisiae", "assay": "inhibitors of Candida albicans Cdr2 efflux pump, confirmation, S. cerevisiae AD/CaCDR2, flow cytometry, cherry pick 1, singleplex (AID 588520);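 further: higher ratio means more blocking of Cdr2 efflux of the dye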", "conditions": "at 10 µM, active compounds read high", "values": [
      {"smiles": "CCCc1nnc(SCC(=O)Nc2ccc(C(=O)OCC)cc2)o1", "Nile Red retention ratio vs DMSO": "133% (inactive)"},
      {"smiles": "CCCCN1C(=O)/C(=C/C=C2/C=Cc3ccccc3N2CC)SC1=S", "Nile Red retention ratio vs DMSO": "108% (inactive)"},
      {"smiles": "O=C(CNC(=O)c1ccc(-c2ccccc2)cc1)OCc1ccc(Cl)cc1", "Nile Red retention ratio vs DMSO": "120% (inactive)"},
      {"smiles": "Cc1cc(C)cc(NC(=O)C(OC(=O)c2ccc(O)cc2)c2ccccc2)c1", "note": "(centres undefined)", "Nile Red retention ratio vs DMSO": "101% (inactive)"},
      {"smiles": "COc1ccccc1CSc1ncc(-c2ccc([N+](=O)[O-])cc2)[nH]1", "Nile Red retention ratio vs DMSO": "87.5% (inactive)"},
      {"smiles": "Cc1ccc(OCc2cc(C(=O)N(C)CCc3ccccc3)no2)cc1C", "Nile Red retention ratio vs DMSO": "97.7% (inactive)"},
      {"smiles": "Cc1csc(NC(=O)c2ccc(-c3ccc(Cl)cc3Cl)o2)n1", "Nile Red retention ratio vs DMSO": "104% (inactive)"},
      {"smiles": "CN(C)S(=O)(=O)c1cc(C(=O)Nc2ccn(C)n2)c(Cl)cc1Cl", "Nile Red retention ratio vs DMSO": "99.3% (inactive)"},
      {"smiles": "COc1ccc(S(=O)(=O)N2CCOC2CNC(=O)C(=O)NCc2ccc(F)cc2)cc1", "note": "(centres undefined)", "Nile Red retention ratio vs DMSO": "114% (inactive)"},
      {"smiles": "CC(/C=C/c1ccccc1)=N\\NC(=O)C1CC1(C)c1ccccc1", "note": "(centres undefined)", "Nile Red retention ratio vs DMSO": "94% (inactive)"},
      {"smiles": "Cc1ccc2c(c1)NC(=O)[C@@]1(C)[C@@H](c3ccccc3)[C@H]3COc4ccc(Cl)cc4[C@@H]3N1C2=O", "Nile Red retention ratio vs DMSO": "102% (inactive)"},
      {"smiles": "O=S(=O)(c1ccccc1)N1CCc2ccccc21", "Nile Red retention ratio vs DMSO": "83.1% (inactive)"},
      {"smiles": "O=C(Nc1ccc(NC(=O)c2cccs2)cc1)c1ccc2ccccc2c1", "Nile Red retention ratio vs DMSO": "108% (inactive)"},
      {"smiles": "CSCCC(NC(=O)COc1ccccc1)C(=O)OCCOc1ccc(Br)cc1", "note": "(centres undefined)", "Nile Red retention ratio vs DMSO": "91.4% (inactive)"},
      {"smiles": "CCCCCC(=O)Nc1ccc(C(=O)N/N=C/c2ccc([N+](=O)[O-])cc2)cc1", "Nile Red retention ratio vs DMSO": "105% (inactive)"},
      {"smiles": "COc1ccc(C(=O)C2CCCN(Cc3cccn3-c3ccccn3)C2)c(C)c1", "note": "(centres undefined)", "Nile Red retention ratio vs DMSO": "98.5% (inactive)"},
      {"smiles": "O=C(Cc1ccccc1)NCC1OCCc2ccccc21", "note": "(centres undefined)", "Nile Red retention ratio vs DMSO": "117% (inactive)"},
      {"smiles": "Cc1nc2c(C(=O)NCc3ccc4c(c3)OCO4)c[nH]n2c(=O)c1Cc1ccccc1F", "Nile Red retention ratio vs DMSO": "108% (inactive)"},
      {"smiles": "C/C(N)=C(/C#N)C(=O)COC(=O)c1cc(-c2cccc(Br)c2)nc2ccccc12", "Nile Red retention ratio vs DMSO": "110% (inactive)"},
      {"smiles": "O=C(CCCCCn1c(=O)[nH]c2ccccc2c1=O)NCCc1c[nH]c2ccccc12", "Nile Red retention ratio vs DMSO": "96.3% (inactive)"},
      {"smiles": "CCOc1ccc(C2/C(=C(/O)c3ccc4c(c3)CC(C)O4)C(=O)C(=O)N2CCCn2ccnc2)cc1", "note": "(centres undefined)", "Nile Red retention ratio vs DMSO": "94.1% (inactive)"},
      {"smiles": "O=C(/C=C/c1c(Cl)cccc1Cl)NCc1ccccc1", "Nile Red retention ratio vs DMSO": "102% (inactive)"},
      {"smiles": "CCOc1ccccc1/C=c1\\sc2nc(-c3ccco3)nn2c1=O", "Nile Red retention ratio vs DMSO": "116% (inactive)"},
      {"smiles": "Cc1ccc(N=C2NC(=O)/C(=C/C=C/c3ccco3)S2)cc1C", "Nile Red retention ratio vs DMSO": "114% (inactive)"},
      {"smiles": "O=C(NCc1ccccc1)C(=O)NCC1OCCN1S(=O)(=O)c1ccc(Br)cc1", "note": "(centres undefined)", "Nile Red retention ratio vs DMSO": "84.8% (inactive)"},
      {"smiles": "O=C(CSc1nnc(-c2cccnc2)n1Cc1ccco1)c1ccc(Cl)c(Cl)c1", "Nile Red retention ratio vs DMSO": "107% (inactive)"},
      {"smiles": "CN=C(c1ccccc1)c1c(C)cccc1C", "Nile Red retention ratio vs DMSO": "107% (inactive)"},
      {"smiles": "COc1ccc(NC(=S)N2CCc3cc(OC)c(OC)cc3C2)cc1", "Nile Red retention ratio vs DMSO": "99.3% (inactive)"},
      {"smiles": "CCOc1ccc2nc(Cl)c(C3CC(c4ccccc4)=NN3C(=O)c3cccs3)cc2c1", "note": "(centres undefined)", "Nile Red retention ratio vs DMSO": "131% (inactive)"},
      {"smiles": "Cc1c(CCOC(=O)CC23CC4CC(CC(C)(C4)C2)C3)sc[n+]1Cc1ccc([N+](=O)[O-])cc1", "Nile Red retention ratio vs DMSO": "821% (active)"},
      {"smiles": "O=C(Cn1c(COc2ccccc2)nc2ccccc21)Nc1cc(Cl)c(Cl)cc1Cl", "Nile Red retention ratio vs DMSO": "110% (inactive)"},
      {"smiles": "CCOC(=O)CNC(=O)CSc1nnnn1-c1cc(C)ccc1C", "Nile Red retention ratio vs DMSO": "102% (inactive)"},
      {"smiles": "CN1CCN(S(=O)(=O)c2ccc(NC(=S)NC(=O)C3CC3)cc2)CC1", "Nile Red retention ratio vs DMSO": "103% (inactive)"},
      {"smiles": "COc1ccc2[nH]c3c(C)c4cc[n+](C)cc4c(C)c3c2c1", "Nile Red retention ratio vs DMSO": "97.2% (inactive)"},
      {"smiles": "CC[n+]1cc(C)ccc1/C=C/c1ccc(N(C)C)cc1", "Nile Red retention ratio vs DMSO": "118% (inactive)"},
      {"smiles": "Cc1ccc2[nH]c3c(=O)n(CC(=O)NCCc4ccc(Cl)cc4)ncc3c2c1", "Nile Red retention ratio vs DMSO": "137% (inactive)"},
      {"smiles": "CSCCC(NS(=O)(=O)c1ccc(C)cc1)C(=O)N1CCCC1", "note": "(centres undefined)", "Nile Red retention ratio vs DMSO": "89.3% (inactive)"},
      {"smiles": "CCCc1nc(N2CCN(C)CC2)c2sc(=S)n(-c3ccccc3)c2n1", "Nile Red retention ratio vs DMSO": "99.6% (inactive)"},
      {"smiles": "CC(/C=N/NC(=O)c1cc(-c2ccc3ccccc3c2)n[nH]1)=C\\c1ccco1", "Nile Red retention ratio vs DMSO": "95.4% (inactive)"},
      {"smiles": "CCCCOc1ccc(C(=O)NCC(=O)OCC(=O)c2c(N)n(C)c(=O)n(C)c2=O)cc1", "Nile Red retention ratio vs DMSO": "103% (inactive)"},
      {"smiles": "CCOC(=O)c1c(NC(=S)NC(=O)c2ccco2)sc2c1CCCC2", "Nile Red retention ratio vs DMSO": "95.4% (inactive)"},
      {"smiles": "COc1cccc(NC(=O)CN(C)C(=O)/C=C/c2cc(OC)ccc2OC)c1", "Nile Red retention ratio vs DMSO": "97.5% (inactive)"},
      {"smiles": "O=C(Cc1ccc(Br)cc1)N1CCN(c2ccccn2)CC1", "Nile Red retention ratio vs DMSO": "85.2% (inactive)"},
      {"smiles": "CCc1ccc(NC(=O)Cn2ncn3c(cc4ccccc43)c2=O)cc1", "Nile Red retention ratio vs DMSO": "101% (inactive)"},
      {"smiles": "Cc1ccc(Cn2nnc3c(=O)[nH]c(C4CCN(S(=O)(=O)/C=C/c5ccccc5)CC4)nc32)cc1", "Nile Red retention ratio vs DMSO": "93% (inactive)"},
      {"smiles": "Cc1ccc(Cn2c(C)nc3c(c2=O)c2nc4ccccc4nc2n3Cc2ccco2)cc1", "Nile Red retention ratio vs DMSO": "104% (inactive)"},
      {"smiles": "Cc1cccc(NC(=O)COc2ccccc2C)n1", "Nile Red retention ratio vs DMSO": "95.6% (inactive)"},
      {"smiles": "Cc1nn(C)cc1N1C(=O)c2cccc3c(N)ccc(c23)C1=O", "Nile Red retention ratio vs DMSO": "106% (inactive)"},
      {"smiles": "C[n+]1ccc(/C=C/c2c[nH]c3ccccc23)cc1", "Nile Red retention ratio vs DMSO": "140% (inactive)"},
      {"smiles": "COc1ccc(C(=O)NC(=S)Nc2ccc(N3CCCC3)cc2)cc1OC", "Nile Red retention ratio vs DMSO": "95.1% (inactive)"},
      {"smiles": "COc1ccc(C(=O)NC2CCCc3c2cnn3-c2cccc(C)c2C)c(OC)n1", "note": "(centres undefined)", "Nile Red retention ratio vs DMSO": "93.2% (inactive)"},
      {"smiles": "CC12CCC(C(=O)N(c3cccc(Cl)c3)C1=O)C2(C)C", "note": "(centres undefined)", "Nile Red retention ratio vs DMSO": "110% (inactive)"},
      {"smiles": "O=C(CN1C(=O)C2C3CCC(C3)C2C1=O)Oc1ccc2ccccc2c1", "note": "(centres undefined)", "Nile Red retention ratio vs DMSO": "105% (inactive)"},
      {"smiles": "COc1ccccc1/C=C/C=N/n1c(-c2ccc(Cl)cc2Cl)n[nH]c1=S", "Nile Red retention ratio vs DMSO": "119% (inactive)"},
      {"smiles": "COc1ccc(/C=C(\\C#N)c2c[nH]c3ccccc23)cc1", "Nile Red retention ratio vs DMSO": "98.5% (inactive)"},
      {"smiles": "CCNc1c(NS(=O)(=O)c2ccc(C3CCCCC3)cc2)c(=O)oc2ccccc12", "Nile Red retention ratio vs DMSO": "98.7% (inactive)"},
      {"smiles": "C=CCC[C@@H](Cc1ccc(F)cc1)C(=O)OC[C@H](Cc1c[nH]c2ccccc12)NC(=O)[C@@H](CC=C)CC(=O)N(CCO)Cc1ccccc1", "Nile Red retention ratio vs DMSO": "123% (inactive)"},
      {"smiles": "NNC(=O)COc1ccc(C2SCCS2)cc1", "Nile Red retention ratio vs DMSO": "98.5% (inactive)"},
      {"smiles": "CC1CCc2c(sc(NC(=O)c3ccc(Cn4cc(Br)cn4)o3)c2C(N)=O)C1", "note": "(centres undefined)", "Nile Red retention ratio vs DMSO": "108% (inactive)"},
      {"smiles": "O=C1NC(=O)C2C1C(c1ccc([N+](=O)[O-])cc1)=NN2Cc1ccccc1", "note": "(centres undefined)", "Nile Red retention ratio vs DMSO": "112% (inactive)"},
      {"smiles": "CCn1c(/C=C/c2ccc([N+](=O)[O-])o2)nc2ccccc2c1=O", "Nile Red retention ratio vs DMSO": "212% (active)"},
      {"smiles": "CCOc1ccc(/C=C2\\SC(=S)N(NC(=O)c3ccncc3)C2=O)cc1OC", "Nile Red retention ratio vs DMSO": "105% (inactive)"},
      {"smiles": "COc1ccc(C(=O)NC2CC(C)(C)Cc3c2cnn3-c2ccccc2)c(OC)c1", "note": "(centres undefined)", "Nile Red retention ratio vs DMSO": "100% (inactive)"},
      {"smiles": "CCNC(=O)c1c(O)c2cccc3c2n(c1=O)CC3", "Nile Red retention ratio vs DMSO": "107% (inactive)"},
      {"smiles": "O=C(OCc1ccc(-c2ccccc2)cc1)c1cccc(O)c1", "Nile Red retention ratio vs DMSO": "108% (inactive)"},
      {"smiles": "CC(C)C(=O)N1CCC2(CC1)Oc1ccc(F)cc1C(=O)C21CC(c2ccccc2)=NO1", "note": "(centres undefined)", "Nile Red retention ratio vs DMSO": "102% (inactive)"},
      {"smiles": "Cc1cc(/C=N/NC(=O)CC2(C)OCCO2)c(C)n1-c1ccc(Cl)c(Cl)c1", "Nile Red retention ratio vs DMSO": "101% (inactive)"},
      {"smiles": "Cc1oc2cc3oc(=O)ccc3cc2c1C", "Nile Red retention ratio vs DMSO": "107% (inactive)"},
      {"smiles": "COc1ccc(-c2sc3ccccc3c2-c2ccc(OCCN3CCOCC3)cc2)cc1", "Nile Red retention ratio vs DMSO": "101% (inactive)"},
      {"smiles": "Cc1cc(C(=O)Nc2ccc(C)c(S(=O)(=O)N3CCOCC3)c2)c2ccccc2n1", "Nile Red retention ratio vs DMSO": "83.1% (inactive)"},
      {"smiles": "Cc1ccc(/C=C(\\C#N)C(=O)Nc2cccc3ncccc23)o1", "Nile Red retention ratio vs DMSO": "93% (inactive)"},
      {"smiles": "CCCCCCCCCCCCCCCC(=O)OC/C=C(C)/C=C/C=C(C)/C=C/C1=C(C)CCCC1(C)C", "Nile Red retention ratio vs DMSO": "123% (inactive)"},
      {"smiles": "Cc1nn(C)cc1C(=O)Nc1ccccc1Br", "Nile Red retention ratio vs DMSO": "104% (inactive)"},
      {"smiles": "COc1ccccc1NC(=O)C1CCCN1S(=O)(=O)c1ccc(Cl)cc1", "note": "(centres undefined)", "Nile Red retention ratio vs DMSO": "99.7% (inactive)"}
    ]}
  ]
}
